Data on twelve sequences can be found in the supplement of paper PMC3545927.

The other results are listed elsewhere or left out. The hit rate among all sequences tested is not known here.

The assay concerns the target furin, P09958. The experiment in a line: furin cleavage Z-score vs untreated control; higher = more cleavage, active = 3.5 or more, inactive = 1 or less, 8 variable residues between constant flanks. An outline of the steps: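 Sequencing of released DNA, tagged with adapters by PCR, gave read counts used as abundance. That DNA was freed when purified furin cut N-terminally bead-bound 8-mer peptides fused to a cDNA oligonucleotide, in 0.01 ml reactions at 1:10 enzyme:substrate in 50 mM HEPES pH 7.5 with CaCl2 and NaCl, lasting 7.5, 15 or 30 min. The cleavage Z-score was the lowess-adjusted log count versus furin-free reactions, scaled by median absolute deviation.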

Sequence of furin, P09958 (P09958 whole entry, the tested form may be a part): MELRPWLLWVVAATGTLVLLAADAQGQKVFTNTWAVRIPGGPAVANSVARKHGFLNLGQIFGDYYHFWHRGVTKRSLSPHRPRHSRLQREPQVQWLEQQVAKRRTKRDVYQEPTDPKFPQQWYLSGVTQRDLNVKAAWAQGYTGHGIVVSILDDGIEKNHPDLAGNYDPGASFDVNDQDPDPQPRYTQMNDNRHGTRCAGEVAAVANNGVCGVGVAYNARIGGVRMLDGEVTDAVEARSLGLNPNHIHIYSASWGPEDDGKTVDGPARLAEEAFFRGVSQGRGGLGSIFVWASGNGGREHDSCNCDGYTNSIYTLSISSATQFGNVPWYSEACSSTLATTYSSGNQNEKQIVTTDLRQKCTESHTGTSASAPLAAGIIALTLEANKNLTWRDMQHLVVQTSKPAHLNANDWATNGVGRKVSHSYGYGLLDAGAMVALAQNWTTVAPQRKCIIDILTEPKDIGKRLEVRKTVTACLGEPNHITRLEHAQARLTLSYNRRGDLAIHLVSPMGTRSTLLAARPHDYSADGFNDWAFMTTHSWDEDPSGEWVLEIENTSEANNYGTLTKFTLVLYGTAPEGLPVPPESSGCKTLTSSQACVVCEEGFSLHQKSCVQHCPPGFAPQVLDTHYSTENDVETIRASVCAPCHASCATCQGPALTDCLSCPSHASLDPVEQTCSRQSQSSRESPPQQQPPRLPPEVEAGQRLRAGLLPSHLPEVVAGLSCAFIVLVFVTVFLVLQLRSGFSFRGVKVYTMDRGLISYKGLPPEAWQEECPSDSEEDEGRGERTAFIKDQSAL

In the case of CAGHYVQMVIAGNASASA [HC626], the “furin cleavage Z-score” value by setting is: (7.5 min) -0.996 (inactive); (15 min) -0.792 (inactive); (30 min) 0.151 (inactive).

As for CAEVDTSTWVAGNASASA [HC2191], the “furin cleavage Z-score” value reads like this: (7.5 min) -0.604 (inactive); (15 min) -1.24 (inactive); (30 min) 0.933 (inactive).

Take CAVAHLHAPTAGNASASA [HC773]: the “furin cleavage Z-score” value runs as follows: (7.5 min) -0.671 (inactive); (15 min) -1.87 (inactive); (30 min) -0.0272 (inactive).

With CAALSNSLLRAGNASASA [HC1383], the “furin cleavage Z-score” value runs as follows: (7.5 min) -1.04 (inactive); (15 min) 0.165 (inactive); (30 min) 0.485 (inactive).

Consider CARHKRKVFEAGNASASA [FS-1954], for which the “furin cleavage Z-score” value reads like this: (7.5 min) 0.591 (inactive); (15 min) 1.75; (30 min) 4.34 (active).

As to CARHKRSLLRAGNASASA [FS-2336], the “furin cleavage Z-score” value is 3.75 (active) (7.5 min), 5.3 (active) (15 min) and 6.44 (active) (30 min).

Take CARHKRKQLPAGNASASA [FS-1823]: the “furin cleavage Z-score” value runs as follows: (7.5 min) 1.11; (15 min) -0.015 (inactive); (30 min) 2.17.

For CARHKRETLKAGNASASA [FS-2678], the “furin cleavage Z-score” value reads like this: (7.5 min) 8.31 (active); (15 min) 10.5 (active); (30 min) 9.25 (active).

In the case of CARHKRRSKFAGNASASA [FS-2938], the “furin cleavage Z-score” value (7.5 min) came out at 1.38, the “furin cleavage Z-score” value (15 min) was 2.52 and the “furin cleavage Z-score” value (30 min) was 5.2 (active).

In the case of CARHKRMCQGAGNASASA [FS-2335], the “furin cleavage Z-score” value is, setting by setting: (7.5 min) 1.23; (15 min) 0.787 (inactive); (30 min) 3.08.

Consider CARNKRKVFSAGNASASA [FS-2159], for which the “furin cleavage Z-score” value is 0.528 (inactive) (7.5 min), 1.39 (15 min) and 3.14 (30 min).

For CAPLPPPKSPAGNASASA [HC1318], the “furin cleavage Z-score” value is, setting by setting: (7.5 min) -0.389 (inactive); (15 min) 0.488 (inactive); (30 min) -0.355 (inactive).
